MCF10A rerep: inducers of DNA re-replication in MCF 10A breast cells | AID 624296 | MCF 10A DNA re-replication, Hoechst nuclear intensity, 48 h | 350,000 tested, 2.9% active | Potency, µM (highest dose often 46.1 µM), for the others: at the highest dose activity, positive = re-replication, usual class: activators; also: % of control where 0% means no effect; nearly all actives have a fitted effect of over 50% in size
KB-3-1 cytotox: kills parental KB-3-1 adenocarcinoma cells; KB-3-1 viability, CellTiter-Glo ATP luminescence, 72 h; Potency, µM (highest dose often 46.1 µM), most hits filed as cytotoxic; 400,000 tested, 1.4% active; also: % is scaled to controls: 0 for no effect and ±100 for the full control effect; nearly all actives have a fitted effect of over 60% in size
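Viability of parental KB-3-1 cells, measured by CellTiter-Glo luminescence, followed a 72 h incubation at 37 °C with pinned compounds in phenol-red-free DMEM containing 10% FBS.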
PINK1 expr mod: changes PINK1 expression; Potency, µM (titrated, usually from 76.6 µM), for the others: at the top dose activation (PINK1 increase), hits mostly activators; 410,000 tested, 0.2% active; PINK1 immunofluorescence, high-content cytometry, 24 h; active = well fitted activation curve with a large enough effect; inconclusive = small, poorly fitted or top-dose-only effect; cell line not stated here; also: % of control where 0% means no effect; nearly all actives have a fitted effect of over 65% in size
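Readout is PINK1 immunofluorescence, quantified alongside mitochondrial, cell and nuclear markers by laser-scanning microplate cytometry. Cells from a stable line were exposed to compound titrations (5 concentrations) for 24 hours, with CCCP controls.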
KB-V1 cytotox: KB-V1 MDR subline cytotoxicity | KB-V1 MDR cells viability, CellTiter-Glo, 72 h | Potency, µM (top dose mostly 46.1 µM), most hits filed as cytotoxic | 400,000 tested, 3.4% active | AID 1347076; also: % is scaled to controls: 0 for no effect and ±100 for the full control effect; nearly all actives have a fitted effect of over 60% in size
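Compound-treated KB-V1 multidrug-resistant cells, 72 h, 37 degrees C; viability by CellTiter-Glo. Fitted qHTS curves give the values.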
SW480 rereplic: induces DNA re-replication in SW480 colon adenocarcinoma cells; SW480 DNA re-replication, Hoechst DNA content imaging, 48 h; Potency, µM (series often up to 46.1 µM), for the others: top-dose re-replication activation, hits mostly activators; 340,000 tested, 1.8% active; AID 624297; also: % of control where 0% means no effect; nearly all actives have a fitted effect of over 55% in size
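250 cells/well; 23 nL cpd via pin tool; 48 hr, 37 C, 5% CO2; Hoechst 40 min; imager read of total nuclear intensity, ex 405/em 500-530 nm.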
12-LOX inh: inhibitors of human 12S-lipoxygenase ALOX12; P18054; purified 12hLO, xylenol orange hydroperoxide absorbance; Potency, µM (top dose mostly 108 µM), inactives show top-dose activity change, negative = inhibition, hits mostly inhibitors; 580,000 tested, 1.1% active; also: % is scaled to controls: 0 for no effect and ±100 for the full control effect
Target sequence (P18054 whole entry, looked up): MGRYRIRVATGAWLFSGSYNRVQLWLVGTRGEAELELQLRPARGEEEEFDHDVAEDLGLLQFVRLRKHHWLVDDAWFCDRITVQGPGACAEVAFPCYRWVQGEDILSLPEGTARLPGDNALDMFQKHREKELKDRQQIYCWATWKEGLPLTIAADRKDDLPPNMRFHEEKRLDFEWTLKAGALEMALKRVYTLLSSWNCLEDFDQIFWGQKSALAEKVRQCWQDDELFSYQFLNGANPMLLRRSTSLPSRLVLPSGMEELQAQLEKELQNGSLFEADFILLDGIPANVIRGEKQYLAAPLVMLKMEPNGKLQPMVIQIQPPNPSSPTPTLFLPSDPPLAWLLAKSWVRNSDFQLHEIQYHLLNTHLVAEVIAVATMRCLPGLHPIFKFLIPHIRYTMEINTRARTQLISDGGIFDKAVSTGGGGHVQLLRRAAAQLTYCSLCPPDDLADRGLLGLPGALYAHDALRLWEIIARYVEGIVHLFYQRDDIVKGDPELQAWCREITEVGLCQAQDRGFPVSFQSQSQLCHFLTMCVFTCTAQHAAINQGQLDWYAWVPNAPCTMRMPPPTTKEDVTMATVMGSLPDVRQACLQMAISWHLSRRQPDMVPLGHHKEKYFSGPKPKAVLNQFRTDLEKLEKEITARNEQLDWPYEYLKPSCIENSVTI
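Purified human 12hLO (150 nM final) in 25 mM Hepes, 0.01% Triton X-100, pH 7.0 was preincubated 15 min at room temperature with compound. Then 40 uM arachidonic acid was added, 30 min. Hydroperoxide was read by Fe-XO absorbance ratio 573/405 nm.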
Numbers without * were called inactive; [ ] = remark or other dose. Hits are enriched below; roughly 5.8% of the tested compounds scored in any of these assays. Unless noted, calls follow the shape of the dose curve; as a rule, active = well fitted curve in the direction sought with a large enough effect; inconclusive = small, poorly fitted or top-dose-only effect, or another doubt; inactive = no such curve, though single readings can be large; an effect the other way counts as inactive or inconclusive. Potency is read from the fitted curve at half-maximal effect.

Screening COC(=O)Cn1c(=O)c2c(nc(-n3nc(C)cc3C)n2C)n(C)c1=O returned 12-LOX inh 0%.
Screening COc1ccc(-c2coc3cc(OCC(=O)NCCC4=CCCCC4)ccc3c2=O)cc1OC returned 12-LOX inh -23%.
`CCOC(=O)c1cccc(NC(=O)CSc2nc3ccccc3c(=O)n2CC)c1` gave MCF10A rerep 4%, KB-3-1 cytotox inactive, PINK1 expr mod inconclusive, KB-V1 cytotox 2.3µM*, SW480 rereplic -8% and 12-LOX inh 4%.
For CC(C)C(=O)NNC(=O)CSc1ncnc2c1cnn2-c1ccccc1Cl the results were MCF10A rerep 7%, KB-3-1 cytotox inactive, PINK1 expr mod 2%, KB-V1 cytotox inconclusive, SW480 rereplic 10% and 12-LOX inh 8%.
For Cc1nc(NC(=O)c2cccc(OCc3ccccc3)c2)ccc1Br the results were 12-LOX inh -15%.
`O=C(CSc1nnc(CN2CCOCC2)n1-c1ccc(Cl)cc1)Nc1ccc2c(c1)OCO2` gave MCF10A rerep 1%, KB-3-1 cytotox inactive, PINK1 expr mod -1%[38.3 µM], KB-V1 cytotox 10µM*, SW480 rereplic 2% and 12-LOX inh 23%.
Screening CCOc1ccccc1N1CC(C(=O)NCCC2=CCCCC2)CC1=O (stereo unspecified) returned MCF10A rerep -9%, KB-3-1 cytotox inactive, PINK1 expr mod 0%, KB-V1 cytotox inactive, SW480 rereplic -63% and 12-LOX inh -16%.
For O=C(Nc1cccnc1)c1cc2c(s1)-c1ccccc1OC2 the results were MCF10A rerep 0%, KB-3-1 cytotox inactive, PINK1 expr mod 0%, KB-V1 cytotox inactive, SW480 rereplic 14% and 12-LOX inh 6%.
N#CC(c1ccccc1)N(CCCCl)C(=O)c1ccccc1 (stereo unspecified) was read as MCF10A rerep inconclusive, KB-3-1 cytotox inactive, PINK1 expr mod 1%, KB-V1 cytotox inactive, SW480 rereplic 15µM* and 12-LOX inh -5%.
For Cc1cc(C)cc(NS(=O)(=O)c2ccc(NC(=S)NC(=O)c3cccs3)cc2)c1 the results were MCF10A rerep inconclusive, KB-3-1 cytotox 23µM*, PINK1 expr mod inconclusive, KB-V1 cytotox 2.9µM*, SW480 rereplic inconclusive and 12-LOX inh inconclusive.
COc1ccc(C(=O)C/C(=C\C(=O)c2ccc(C)cc2)c2ccccc2)cc1 was read as MCF10A rerep inconclusive, KB-3-1 cytotox inconclusive, PINK1 expr mod 25µM*, KB-V1 cytotox inconclusive, SW480 rereplic inconclusive and 12-LOX inh 1%.
Screening CC(C)Oc1ccc(C(CC(=O)NCc2ccco2)c2ccccc2)cc1 (stereo unspecified) returned MCF10A rerep -1%, KB-3-1 cytotox inactive, PINK1 expr mod -3%[38.3 µM], KB-V1 cytotox 21µM*, SW480 rereplic -2% and 12-LOX inh 12%.
`O=S(=O)(c1ccccc1)c1nc(-c2ccccc2Cl)oc1NCCN1CCOCC1` gave MCF10A rerep inconclusive, KB-3-1 cytotox inactive, PINK1 expr mod 28%[38.3 µM], KB-V1 cytotox inactive, SW480 rereplic 9% and 12-LOX inh -16%.
`COc1ccc(NC(=O)CC2C(=O)N(c3ccc(OC)cc3)C(=O)N2CCc2cccs2)cc1` (stereo unspecified) gave MCF10A rerep 8%, KB-3-1 cytotox inactive, PINK1 expr mod 3%, KB-V1 cytotox 15µM*, SW480 rereplic 0% and 12-LOX inh -17%.
`COc1ccc(C(=O)NCCn2ccn3nc(-c4ccc(C)c(C)c4)cc3c2=O)cc1` gave 12-LOX inh 1%.
CCOc1ccc(C(=O)Nc2ncc(C)s2)cc1OCC was read as 12-LOX inh 7%.
Screening COc1ccc(O)c(/C=N/NC(=O)c2ccc(OCc3cccc(Br)c3)cc2)c1 returned MCF10A rerep inconclusive, KB-3-1 cytotox inconclusive, PINK1 expr mod 11%, KB-V1 cytotox 3.3µM*, SW480 rereplic 4.1µM* and 12-LOX inh 2%.
For CC(C)COc1nc2ccccc2nc1C(C#N)C(=O)NC1CCCCC1 (stereo unspecified) the results were MCF10A rerep 5.8µM*, KB-3-1 cytotox inactive, PINK1 expr mod 5%, KB-V1 cytotox inactive, SW480 rereplic 2% and 12-LOX inh 0%.
For CCCCOc1ccc(CNC(=O)c2ccc(-c3nc(CN4CCc5ccccc54)c(C)o3)cc2)cc1 the results were KB-3-1 cytotox 18µM*, PINK1 expr mod 11%, KB-V1 cytotox inconclusive and 12-LOX inh -6%.
Screening Cc1cccnc1NC(=S)Nc1ccc(Cl)c(Cl)c1 returned MCF10A rerep inconclusive, KB-3-1 cytotox inconclusive, PINK1 expr mod 4%, KB-V1 cytotox inactive, SW480 rereplic -8% and 12-LOX inh 8.9µM*.
Cc1cc2nnc(SCC(=O)NCc3ccco3)n2c2ccccc12 was read as MCF10A rerep inconclusive, KB-3-1 cytotox 5.8µM*, PINK1 expr mod 20%, KB-V1 cytotox inactive, SW480 rereplic 18µM* and 12-LOX inh 32%.
For CCOc1ccc(-c2cn3c(n2)sc2cc(C(=O)NCCCN4CCCCCC4)ccc23)cc1 the results were KB-3-1 cytotox inactive, PINK1 expr mod 3%, KB-V1 cytotox inconclusive and 12-LOX inh inconclusive.
Screening CSc1nc2ccccc2c(=O)n1CC(=O)c1ccccc1C returned 12-LOX inh 3%.
`Cc1nc(Nc2ccc(Cl)c(Cl)c2)sc1C(=O)Nc1ccccc1` gave MCF10A rerep 23µM*, KB-3-1 cytotox inconclusive, PINK1 expr mod -2%, KB-V1 cytotox inactive, SW480 rereplic 28% and 12-LOX inh inconclusive.
CC(O)CNCCCOc1ccccc1OCc1ccccc1 (stereo unspecified) was read as MCF10A rerep -1%, KB-3-1 cytotox inactive, PINK1 expr mod 0%, KB-V1 cytotox inconclusive, SW480 rereplic -8% and 12-LOX inh -17%.
CNc1nc(-c2cccc(NS(C)(=O)=O)c2)nc2ccccc12 was read as PINK1 expr mod 0% and 12-LOX inh inconclusive.
Screening Cc1cc(/C=N/n2cnnc2)c(C)n1-c1ccc(OCc2ccc(Cl)cc2)cc1 returned MCF10A rerep inconclusive, KB-3-1 cytotox 8.2µM*, PINK1 expr mod inconclusive, KB-V1 cytotox 3.7µM*, SW480 rereplic 2% and 12-LOX inh -11%.
Screening CN(C)CCNC(=O)CNc1nc(Cl)nc2nc[nH]c12 returned 12-LOX inh -7%.

Screening results: PubChem, National Center for Advancing Translational Sciences (NCATS)
